HT1080 IDH1KD tx = toxicity to HT-1080 IDH1 knockdown cells (counter line) | HT-1080 IDH1 knockdown viability, ATP luminescence, 48 h | Potency, µM (top dose mostly 46.1 µM), hits mostly cytotoxic | actives 2% (n = 360,000) | AID 686971
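% activity derives from luminescence (CellTiter-Glo), normalised to DMSO and no-cell wells. HT-1080-IDH1KD cells, 750/well, had 48 h compound exposure at 37 °C.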
DT40 TDP1 CPT = growth inhibition of DT40 Tdp1-/-;hTDP1 cells with camptothecin (screen for TDP1 inhibitors) | chicken DT40 Tdp1-/-;hTDP1 cells + 20 nM CPT, ATP luminescence, 48 h | Potency, µM (titrated, usually from 46.2 µM), usual class: inhibitors | actives 12% (n = 420,000); note: nearly all actives have a fitted effect of over 55% in size
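Cell growth measured by CellTiter-Glo luminescence after a minimum 48 h, 37 C compound exposure with 20 nM CPT in Tdp1-knockout DT40 cells stably expressing hTDP1, seeded 400/well; qHTS titration format.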
IL1B secr inh = inhibitors of inflammasome signaling (IL-1 beta secretion). THP-1 LPS/ATP IL-1B secretion, AlphaLISA, 16 h; stronger effect = lower value. activity change, % at 57.5 µM. actives 4.7% (n = 360,000). AID 743279; in the data active = activity change below about -50%; inconclusive = mostly about -30% to -49%
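Secreted IL-1B measured by AlphaLISA bead assay after 16 h compound exposure of THP-1 cells; compounds (final up to 57.5 uM) added 1 h before LPS (250 ng/mL) and ATP (1.25 mM) stimulation; lower signal means less secretion.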
TDP1 cell noCPT = qHTS for Inhibitors of human tyrosyl-DNA phosphodiesterase 1 (TDP1): qHTS in cells in absence of CPT; Potency, µM (highest dose often 46.2 µM), actives largely listed as inhibitors; actives 15% (n = 420,000); AID 686978, 2013; DT40 Tdp1-/- hTDP1 cells, no CPT, ATP luminescence, 48 h; note: nearly all actives have a fitted effect of over 55% in size
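Growth of hTDP1-complemented DT40 Tdp1-knockout cells is measured by ATP luminescence after at least 48 hr compound exposure at 37 °C, with DMSO substituting for the 20 nM CPT used in the parallel screen.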
HT1080-NT tox = kills 2HG-producing HT-1080-NT fibrosarcoma cells | HT-1080-NT fibrosarcoma viability, CellTiter-Glo ATP luminescence, 48 h | actives 1.6% (n = 360,000) | Potency, µM (titrated, usually from 46.1 µM), actives largely listed as cytotoxic | AID 686970;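 note: NT is the 2HG producing partner of a matched IDH1 knockdown line; nearly all actives have a fitted effect of over 55% in size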
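Fibrosarcoma NT cells, 750 per well in 5% FBS RPMI, were exposed to compound for 48 hours. Viability: CellTiter-Glo luminescence.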
Numbers stand for hits; . = inactive; ? = inconclusive; / = not tested or not shown; [ ] = another dose, or the depositor's remark. In the library only some 19% were active in any assay of this set; here they are far more common. Unless noted, calls come from the whole dose curve; as a rule, active = well fitted curve in the direction sought with a large enough effect; inconclusive = small, poorly fitted or top-dose-only effect, or another doubt; inactive = no such curve, though single readings can be large; an effect the other way counts as inactive or inconclusive.

SMILES | HT1080 IDH1KD tx | DT40 TDP1 CPT | IL1B secr inh | TDP1 cell noCPT | HT1080-NT tox
Cc1cc(N/N=C/c2ccccc2Br)nc2ccccc12 | . | ? | . | ? | .
O=C(NCc1cccc(Cl)c1)C1CCCN(c2ncnc3c2nc2n3CCCCC2)C1 (stereo not drawn) | . | . | ? | 12µM | .
CN(c1ccccc1)S(=O)(=O)c1cccc(NC(=O)C2=NNC(=O)CC2)c1 | . | ? | . | ? | ?
COc1cc(NC(=O)CN2CCN(C(=O)c3ccco3)CC2)c(C)cc1[N+](=O)[O-] | . | . | . | ? | .
CC(C)NCC(O)COC1C2CC3CC(C2)CC1C3 (stereo not drawn) | . | . | . | . | .
Cc1cc(C)n(CC(O)COc2ccc(Cl)cc2Cl)n1 (stereo not drawn) | . | ? | -52 | 21µM | .
COCC1CCCN(Cc2ccc3c(c2)CN(C(=O)c2ccc(-c4ccc(C)o4)cc2)CCO3)C1 (stereo not drawn) | / | .[9.04 µM] | / | . | /
CCN(CC)CCN1CNC(=S)NC1 | . | . | . | . | .
CC(NC(=O)c1ccc2c(c1)N(Cc1cccc(F)c1)C(=O)c1ccccc1S2)c1ccccc1 (stereo not drawn) | / | . | / | ? | /
CCOc1ccc(/C=C/C(=O)c2cccs2)cc1 | / | 27µM | / | ? | /
Cc1onc(-c2c(F)cccc2Cl)c1C(=O)NC1CCCCCC1 | . | ? | . | 29.1µM | .
Cc1ccc(-c2cc(C(F)F)n3ncc(C(=O)N4CCCCC4c4cccnc4)c3n2)cc1 (stereo not drawn) | . | ? | . | ? | .
Cc1ccc(C(=O)COC(=O)CNC(=O)c2ccccc2)s1 | . | . | . | . | .
C#CCN1C=CC(=O)[C@@H](OC(=O)Nc2ccc(Cl)cc2)[C@H]1c1ccccc1Br | . | 21µM | . | 23µM | .
O=C(Nc1ccc(C(=O)N2CCCCC2)cc1)c1ccc([N+](=O)[O-])cc1 | . | . | . | ? | .
COCCNc1nc(NCc2ccccc2)c2cnn(C)c2n1 | . | . | . | ? | .
CCOC(=O)CC(NS(=O)(=O)c1ccc2[nH]c(=O)sc2c1)c1ccc(C)cc1 (stereo not drawn) | . | . | . | . | .
COCCOC(=O)c1c(C)oc2ccc(O)c(CN3CCC(C)CC3)c12 (tested in a mixture with another compound) | . | ? | -52 | ? | .
COc1ccc(CC2C(=O)NC(C)C(=O)N(C)C3Cc4ccc(cc4)Oc4cc(ccc4O)CC(C(=O)NC(C)C(=O)NC(C)C(=O)N2C)N(C)C3=O)cc1 (stereo not drawn) | 0.16µM | 0.018µM | -100 | 0.16µM | 0.33µM
CC(=O)c1cc(OC(=O)N2CCOCC2)ccc1OC(=O)N1CCOCC1 | . | . | . | . | .
Cc1cc(SCC(=O)NC(=O)NCc2ccco2)nc2c(C)cccc12 | ? | ? | . | 29.1µM | .
O=C(CSc1nc2c([nH]c3ccccc32)c(=O)n1-c1cccc(Cl)c1)N1CCCC1 | / | . | / | . | /
CCOc1ccc(CCN2C(=S)N([C@@H](Cc3ccc(O)cc3)CN3CCC[C@@H]3CN3C(=S)NC[C@@H]3Cc3ccc(O)cc3)C[C@@H]2Cc2ccc(O)cc2)cc1 | 21µM | ? | -57 | ? | 26µM
CN1CCN(S(=O)(=O)c2cccc(C(=O)N(Cc3ccccc3)c3ccccc3)c2)CC1 | . | ? | . | ? | .
COc1ccc(N(C(=O)c2ccncc2)S(=O)(=O)c2ccc3c4c(cccc24)C(=O)N3C)cc1 | . | 18µM | . | ? | .
SMILES | HT1080 IDH1KD tx | DT40 TDP1 CPT | IL1B secr inh | TDP1 cell noCPT | HT1080-NT tox
COc1ccc(OC)c(-c2cc(C(=O)N3CCc4ccccc4C3)no2)c1 | . | . | . | ? | .
CC(=O)NC(Cc1ccc(I)cc1)C(=O)NCC(N)C(=O)c1ccccc1 (stereo not drawn) | . | ? | / | ? | .
CC1CCN(S(=O)(=O)c2ccc3nc(Nc4cccc(F)c4)ccc3c2)CC1 | / | 20.6µM | / | 20.6µM | /
CCOc1ccccc1NC(=O)C(C)Sc1cc(-c2ccccc2)nc(C)n1 (stereo not drawn) | / | 14.6µM | / | 16.4µM | /
Cn1cc(/C(Cc2ccccc2)=N\O)c2ccccc21 | . | 23µM | . | 16µM | .
Cc1ccc(C(=O)Nc2ccc(S(=O)(=O)N(Cc3ccccc3)c3ccccc3)cc2)cc1 | / | 16µM | / | 23µM | /
O[C@H]1C[C@H](c2ccccc2)N(Cc2cccs2)C[C@@H]1n1cc(-c2ccc(F)cc2)nn1 | 18µM | 23µM | -79 | 23µM | 23µM
COc1ccc(Cl)cc1NC(=O)CSc1nc(=O)n(CCN(C)C)c2c1CCCC2 | . | 16.4µM | ? | ? | .
O=C(COC(=O)c1cc(Br)ccc1O)Nc1cccnc1Cl | . | . | . | . | .
Cc1nnsc1S(=O)c1ccccc1Cl (stereo not drawn) | . | . | . | . | .
